# 3CLpro inhibitor = SARS-CoV 3CLpro protease inhibitors, primary screen, biochemical, quenched FRET; Replicase polyprotein 1ab (Severe acute respiratory syndrome coronavirus), P0C6X7; recombinant SARS-CoV 3CLpro, quenched FRET peptide cleavage; inhibition, % at 6 µM; hit rate 0.14% among 290,000; AID 1706, 2009; in the data active = inhibition above about 12%
# BoNT-A LC inh2 = BoNT/A light chain protease inhibitors, primary screen, biochemical, flow cytometry, MLPCN library; hit rate 0.17% among 360,000; inhibition, % at 10 µM; AID 588499, 2011; multiplex microsphere protease substrate cleavage; Botulinum neurotoxin type A light chain protease (Clostridium botulinum A str. ATCC 3502); also: plate controls were buffer without enzyme for full effect and enzyme alone for no effect
# Anthrax LF prot = Bacillus anthracis LF protease inhibitors, primary screen, biochemical, multiplex microsphere, MLPCN library; Lethal factor (Bacillus anthracis), P15917; multiplex microsphere protease cleavage assay; inhibition, % at 10 µM; hit rate 0.12% among 360,000; AID 588501, 2011; also: plate controls were buffer without enzyme for full effect and enzyme alone for no effect
# BoNT F protease = BoNT/F light chain protease inhibitors, primary screen, biochemical, flow cytometry, MLPCN library; Botulinum neurotoxin type F light chain protease (Clostridium botulinum); Multiplex microsphere protease cleavage assay; inhibition, % at 10 µM; hit rate 0.22% among 360,000; in the data active = inhibition above about 35%, passing the limit was not always enough; inconclusive = no clear call, values can overlap the other calls; also: plate controls were buffer without enzyme for full effect and enzyme alone for no effect
# Autofluor counter = compound fluorescence in toxin protease inhibitor counterscreen. compound autofluorescence counterscreen, microsphere flow cytometry; stronger effect = higher value. fluorescence intensity (concentration not given with the values). hit rate 3.1% among 360,000. AID 624483; in the data active = fluorescence intensity above about 16000; inconclusive = no clear call, values can overlap the other calls
# An asterisk follows results filed as active; ? = inconclusive; · = no result given. The list is not random: actives were taken first. Their share in the collection is about 3.5%. Rule as the data show it, unless noted: active = inhibition above about 30%; inconclusive = no clear call, values can overlap the other calls; inactive = below that.
SMILES,3CLpro inhibitor,BoNT-A LC inh2,Anthrax LF prot,BoNT F protease,Autofluor counter
CCOc1cc(C(c2c(C)[nH][nH]c2=O)c2c(C)[nH][nH]c2=O)ccc1OCc1ccc([N+](=O)[O-])cc1,7,0,0,-6,22205*
CCC(C(=O)N1CCC2(CC1)OCCO2)c1ccccc1 (centres undefined),-4,?,-2,1,16484*
COc1ccccc1CC(=O)N1CCCC(CCC(=O)NCc2ccccc2F)C1 (centres undefined),0,0,6,1,4324
Nn1c(SCc2nc3ccccc3[nH]2)nnc1-c1cccnc1,0,0,-2,0,22326*
COc1ccccc1NC(=O)CN(Cc1ccco1)C(=O)c1cncc(Br)c1,-6,0,0,6,4219
COCCNC(=O)c1ccc2c(=O)n(Cc3ccco3)c(SCC(=O)NC3CCCC3)nc2c1,6,1,-9,4,21828*
O=C(c1ccc(F)cc1)C1CCN(C(=O)N2CCOCC2)CC1,-1,-1,1,-8,11934
CCC(C)(C(=O)NC1CCCCC1)N(CC1CCCO1)C(=O)c1ccccn1 (centres undefined),-6,-4,2,-8,25517*
CCCC(=O)Nc1ccc(S(=O)(=O)Nc2cc(OC)nc(OC)n2)cc1,-5,-3,-15,?,4283
NCCc1nnc(SCc2ccccc2Cl)o1,1,8,?,45*,3185
Cc1cccc(NC(=O)C2CCN(S(=O)(=O)c3ccc4c(c3)NC(=O)CO4)CC2)c1C,-2,-1,-1,-3,5228
COc1cccc(-c2nc3ccc(O)cc3c(=O)o2)c1,-2,?,-1,-3,23859*
CCN(C(=O)CN1C(=O)c2ccccc2S1(=O)=O)C1CCCCC1,·,0,-1,-11,5327
O=C1NN(c2cccc(Br)c2)C(=O)/C1=C\c1ccc(O)cc1,1,0,0,17,3839
CCCOc1ccc(C(=O)NC(C)C(=O)O)cc1 (centres undefined),4,-3,-1,-4,21313*
COC(=O)c1c(NC(=O)CCCC(=O)O)sc(C)c1C,-4,0,0,-1,3425
CCOC(=O)c1cc(N)cc([N+](=O)[O-])c1,5,-1,-2,-8,2374
Cc1cccc(NC(=O)CSc2nnc([C@@H](N)Cc3c[nH]c4ccccc34)o2)c1C,1,-1,-4,-8,23387*
CCOC(=O)CCCNC(=O)CCCNC(=O)C(c1ccccc1)c1ccccc1,-5,-1,-7,-4,11229
O=C(NNC(=O)c1ccccc1[N+](=O)[O-])c1ccccn1,-5,-4,-10,-2,9274
CC(C)c1ccc(-c2noc(C3CCCN(C(=O)c4ccc(F)cc4F)C3)n2)cc1 (centres undefined),-1,0,-9,-5,22538*
CCOC(=O)C1CCCN(C(=O)c2cn(C)c3ccc(S(=O)(=O)N4CCCC4)cc3c2=O)C1 (centres undefined),-4,?,0,4,21667*
CC(C)NC(=O)Nc1ccc2c(c1)C(=O)N([C@H](C)CO)C[C@H](C)[C@@H](CN(C)C(=O)NC1CCCCC1)O2,·,0,-1,-1,2892
NS(=O)(=O)c1ccc(CCNC(=O)Nc2ccc(Cl)c(Cl)c2)cc1,6,-2,-8,-5,16607*
COc1ccc(C2C(=O)N(C3CCCCC3)CC(=O)N2C2CCCCC2)cc1 (centres undefined),0,0,-4,-4,9530
SMILES,3CLpro inhibitor,BoNT-A LC inh2,Anthrax LF prot,BoNT F protease,Autofluor counter
Cc1[nH]c(=O)[nH]c(=O)c1S(=O)(=O)N1CCC(C(=O)N2CCN(c3cccc(C(F)(F)F)c3)CC2)CC1,1,0,-5,-2,4830
COC(=O)c1ccc(NC(=O)c2ccccc2N(C)S(C)(=O)=O)cc1,-1,0,-14,4,4104
Cc1ccc(OC(=O)c2cccnc2)cc1,3,-1,-5,0,3059
CCOC(=O)C1=C[C@@H](C)N(S(=O)(=O)c2ccc(C)cc2)[C@H]1c1ccccc1,·,0,-1,-1,5406
Cc1ccc(NC(=O)c2cc(-c3ccc(C)c(C)c3O)n[nH]2)cc1C,-3,-5,8,-6,3412
Cc1c(Cl)cccc1NC(=O)CCC(=O)NNC(=O)c1ccccc1Cl,-3,?,0,-4,17035*
CCCn1c(SCC(=O)NCCc2ccc(OC)c(OC)c2)nc2c1c(=O)n(C)c(=O)n2C,-4,4,-2,4,18189*
Oc1ccc(C2=CSC3=NCCN23)cc1O,7,-3,-9,-28,3756
CSc1nc2ccc(S(=O)(=O)N(C)C)cc2s1,-2,?,-3,-2,20777*
O=C(Cn1cc([N+](=O)[O-])cn1)Nc1ccn(Cc2c(F)c(F)cc(F)c2F)n1,-2,?,-2,3,23297*
Cc1nc(N2CCC(C)CC2)c2c(C)c(C(=O)Nc3cccc(C(F)(F)F)c3)sc2n1,-5,2,1,0,2024
Cc1cc(=O)[nH]c2c1c(C)nn2C1CCCCC1,-1,-2,-7,-17,9882
Cc1csc(NC(=O)CCc2ccc(S(=O)(=O)N3CCOCC3)cc2)n1,-5,0,1,-33,3923
Cc1ccc([N+](=O)[O-])cc1N=C(c1ccc([N+](=O)[O-])cc1)N1CCOCC1,2,-1,0,-9,2108
COc1ccc(CNCc2ccncc2)c(OC)c1,5,-4,-17,-8,4132
COc1cccc(-c2cc(C(=O)Nc3cc(C)n(Cc4ccc(Cl)cc4)n3)no2)c1,7,0,-1,-5,11138
O=C(CCCCCn1c(=S)[nH]c2ccccc2c1=O)N1CCC2(CC1)OCCO2,-1,3,1,8,21724*
COc1cc(NS(=O)(=O)c2ccc(NC(=O)c3ccc(C)o3)cc2)nc(OC)n1,4,?,-8,19,16150*
CC1(C)C(=O)OC(C(=O)c2ccc(Cl)cc2)C(C)(C)C1=O (centres undefined),0,1,-3,0,2438
Cc1cc(C)nc(NNC(=O)NC2CCCCC2)n1,6,-1,0,-1,2227
O=C1C2C3C=CC(C3)C2C(=O)N1CC1CCCO1 (centres undefined),-3,?,1,-1,20157*
CS(=O)(=O)N(CC(=O)Nc1cccc(Cl)c1Cl)c1ccccc1,-1,0,4,-2,6023
O=C(Nc1ccccc1N1CCCCC1)c1ccc(N2C(=O)c3ccccc3C2=O)cc1,3,0,-2,-1,16910*
COc1ccccc1/C=C/CN1CCOCC1,1,1,-4,-2,22191*
CCOC(=O)C1=C(C)OC(N)=C(C#N)C12C(=O)N(C)c1ccccc12 (centres undefined),-5,0,-5,0,2706
CCOC(=O)C1CCCN(C(=O)/C=C/c2ccc([N+](=O)[O-])cc2)C1 (centres undefined),5,0,1,-5,2651
COc1cc(/C=N/n2nnnc2N)ccc1O,-5,-3,-5,-9,23466*

# Bioassay records deposited in PubChem BioAssay by several laboratories.
